LmPK inhibitor: qHTS Assay for Inhibitors of Leishmania Mexicana Pyruvate Kinase (LmPK) | Q27686 | purified LmPK, Kinase-Glo ATP luminescence, 1 h | Potency, µM (series often up to 57.5 µM), hits mostly inhibitors | 290,000 tested, 0.37% active
Target sequence (Q27686 whole entry, looked up): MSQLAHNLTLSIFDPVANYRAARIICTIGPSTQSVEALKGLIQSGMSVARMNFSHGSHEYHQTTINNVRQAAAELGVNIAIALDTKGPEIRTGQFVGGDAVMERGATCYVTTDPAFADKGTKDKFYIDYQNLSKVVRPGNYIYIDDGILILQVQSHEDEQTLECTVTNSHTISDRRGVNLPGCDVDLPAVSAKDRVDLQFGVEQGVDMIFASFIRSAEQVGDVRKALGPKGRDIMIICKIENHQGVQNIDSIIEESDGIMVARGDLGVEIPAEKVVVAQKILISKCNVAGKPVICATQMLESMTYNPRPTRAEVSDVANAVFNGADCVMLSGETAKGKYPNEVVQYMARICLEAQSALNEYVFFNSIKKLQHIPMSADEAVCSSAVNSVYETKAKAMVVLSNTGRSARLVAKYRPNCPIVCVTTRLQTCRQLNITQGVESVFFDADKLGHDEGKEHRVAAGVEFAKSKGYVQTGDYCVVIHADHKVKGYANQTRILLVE
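ATP generated from ADP (0.1 mM) and PEP (0.5 mM) by 0.1 nM LmPK over 1 h at room temperature (pH 7.2 imidazole buffer) was detected by coupled luciferase luminescence. Values were normalized to uninhibited and no-enzyme wells.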
Shiga toxin inh: A qHTS for Small Molecule Inhibitors of Shiga Toxin | Vero cells, Shiga toxin protein synthesis inhibition reporter | inhibition, % at 38.7 µM | 290,000 tested, 9.2% active; in the data active = inhibition mostly above about 28%, no sharp cut-off; inactive = mostly below about 43%
TbPYK inhibitor: qHTS of Trypanosoma Brucei Inhibitors | 410,000 tested, 0.12% active | pyruvate kinase (Trypanosoma brucei), Q57TT1 | AID 624173, 2012 | TbPYK enzyme, Kinase-Glo Plus ATP luminescence, 45 min | Potency, µM (titrated, usually from 76.8 µM), hits mostly inhibitors; note: nearly all actives have a fitted effect of over 50% in size
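Screened from lowest to highest concentration, compounds were pinned into TbPYK/substrate mixtures, and ADP (130 uM final) was added. Plates sat at room temperature for 45 min prior to Kinase-Glo Plus detection by luminescence.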
Giardia FBPA inh: qHTS Assay for Inhibitors of Fructose-1,6-bisphosphate Aldolase from Giardia Lamblia; A8B2U2; purified Giardia FBPA; Potency, µM (top dose mostly 59.6 µM), hits mostly inhibitors; 290,000 tested, 0.71% active; AID 2451, 2010; note: nearly all actives have a fitted effect of over 55% in size
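40 nM FBPA preincubated 10 min at RT with compound (up to 57.5 uM final), then substrate plus GAPDH/TPI/NAD/arsenate coupling and diaphorase/resazurin added. Fluorescence read after 20 min at RT, 525/598 nm.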
CHX counter: Cycloheximide Counterscreen for Small Molecule Inhibitors of Shiga Toxin. cell reporter, cycloheximide protein synthesis inhibition counterscreen. max response, %. 300,000 tested, 12% active; in the data active = max response mostly above about 13%, no sharp cut-off; inactive = mostly below about 14%; note: read at 38.3 µM for the half of the compounds with a filed dose
RE007 growth inh: qHTS Assay for Inhibitors of the HIV-1 protein Vpr. Potency, µM (series often up to 92.2 µM), most hits filed as inhibitors. S. pombe RE007 Vpr strain, BacTiter-Glo ATP luminescence, 24 h. 360,000 tested, 0.21% active; active = well fitted falling curve with a large enough effect; inconclusive = small, poorly fitted or top-dose-only effect; inactive = no such curve, though single readings can be large or run the other way; note: nearly all actives have a fitted effect of over 50% in size
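Fission yeast RE007 carrying one integrated HIV-1 vpr copy, seeded at OD 0.01 in PMG+AL medium with 23 nL pinned compound. Grown 24 h at 30 degrees; viability read by BacTiter-Glo luminescence after 5 min.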
Numbers stand for hits; i = inactive; ? = inconclusive; nt = not tested or not shown. This is one part of a sample in which hits are shown more often than they occur. Unless noted, calls come from the whole dose curve; as a rule, active = well fitted curve in the direction sought with a large enough effect; inconclusive = small, poorly fitted or top-dose-only effect, or another doubt; inactive = no such curve, though single readings can be large; an effect the other way counts as inactive or inconclusive.

SMILES	LmPK inhibitor	Shiga toxin inh	TbPYK inhibitor	Giardia FBPA inh	CHX counter	RE007 growth inh
Cc1c(Cl)cccc1N=c1c([N+](=O)[O-])nn(-c2ccccc2)n1O	i	i	i	i	i	i
CCOc1ccc(NC(=O)C(CC)n2c(=O)c(-c3ccccc3NC(C)=O)nc3ccccc32)cc1 (centres undefined)	nt	nt	i	nt	nt	nt
Cc1cc(C)nc(SCC(=O)c2ccc(C)c(C)c2)n1	i	i	i	i	11	i
COC(=O)c1ccccc1NC(=O)c1cc2sccc2n1C	i	i	i	i	i	i
CCN(CC)C(=O)c1ccc(-c2cccs2)s1	i	93.5	i	i	55.7	i
CC(C)c1ccc(NC(=O)NCc2ccccn2)cc1	i	68	i	i	33	i
COc1cc(NC(=O)C(Cc2ccccc2)NS(=O)(=O)c2cccc3nsnc23)cc(OC)c1 (centres undefined)	nt	nt	i	nt	nt	nt
O=C(Nc1ccc2nc(SCC(=O)N3CCOCC3)sc2c1)c1ccc(Cl)cc1	nt	nt	i	nt	nt	nt
Nc1nc(SCc2ccccc2)n[nH]1	i	i	i	i	11	i
O=C(Nc1cccnc1)c1cc2cc(Br)ccc2o1	i	nt	i	i	22	i
Cc1noc(C)c1C(=O)N1CCCc2ccccc21	i	i	i	i	i	i
CCCOC(=O)c1cccc(NC(=O)c2cccnc2)c1	i	i	i	i	i	i
C/C(CC(=O)Nc1ccc(N(C)C)cc1)=N\NC(=O)c1ccc([N+](=O)[O-])cc1	i	i	i	i	18	i
N#Cc1ccc(/C=C/C(=O)c2ccco2)cc1	i	i	i	i	i	18µM
CC1CCc2c(C(=O)NCC3CCCO3)csc2C1 (centres undefined)	i	98.0	i	i	85.8	i
CC(C)CC(=O)Nc1cccc(-c2nc3ccccc3[nH]2)c1	i	i	i	i	14	i
Cc1ccc(C(=O)Nc2ccccc2Cl)cc1	i	nt	i	i	36.6	i
COc1ccc(N2CCN(C(=O)c3cc4cc(Cl)ccc4[nH]3)CC2)cc1	i	i	i	i	19	i
COc1ccc(C2Nc3ccccc3C(=O)N2Cc2ccco2)cc1COc1ccc(F)cc1 (centres undefined)	i	40	i	i	60	i
CCCN1CCC(=O)N([C@H](CO)c2ccccc2)CC1	i	i	i	i	i	i
COC(=O)C(Cc1ccc(O)cc1)N1Cc2ccccc2C1=O (centres undefined)	i	42	i	i	41	i
Nc1[nH]n(-c2ccccc2)c(=O)c1N=Nc1ccc2c(c1)OCO2	i	121.3	i	i	36.3	i
CCOC(=O)c1c(NC(=O)CSc2cn(CCNC(=O)c3c(F)cccc3F)c3ccccc23)sc2c1CCC2	nt	nt	i	nt	nt	nt
O=C(CSc1nnc(-c2ccccn2)o1)Nc1ccc(F)cc1	i	24	i	nt	i	i
CC1=NN(c2nc(-c3ccc(Cl)cc3)cs2)C(=O)C1	i	i	i	i	14.9	i
SMILES	LmPK inhibitor	Shiga toxin inh	TbPYK inhibitor	Giardia FBPA inh	CHX counter	RE007 growth inh
COc1ccccc1CCNC(=O)c1ccc(-c2nc(CSc3ccc(C)cc3)c(C)o2)cc1	nt	nt	i	nt	nt	nt
O=c1c2ccccc2oc2ccccc12	nt	nt	nt	i	nt	nt
COc1ccc(-c2cc(=O)c3cc(OC)ccc3o2)cc1	i	66	i	i	i	i
O=C(NCCC(=O)N1CCCC1)c1ccccc1Cl	i	i	i	nt	18	i
CC(C)(C)n1ncc2c(=O)n(CC(=O)OCc3ccccc3)cnc21	i	i	i	i	i	i
CC(C)/C=C1\CCc2c([nH]c3ccccc23)C1=O	i	45	i	i	32	i
COc1ccc(C(=O)Nc2sc(C)c(C)c2CN2CC(C)OC(C)C2)cc1 (centres undefined)	i	68	i	i	31	i
O=C(Nc1ccc2nc3n(c(=O)c2c1)CCCCC3)c1c(F)ccc([N+](=O)[O-])c1F	i	89	i	nt	92	i
CCN(C(=O)Cn1c(SCc2ccccc2F)nc2cccnc21)c1ccccc1	nt	nt	i	nt	nt	nt
Cn1cc(C2CC(c3ccccc3)=NN2C(=O)c2ccccc2)c2ccccc21 (centres undefined)	i	i	i	i	22	i
CN(C)c1ccc(C(=O)c2ccc(O)cc2O)cc1	i	53.9	i	i	29.2	i
CCOc1ccc2nc(N3CCCC(C(=O)Nc4ccccc4CC)C3)sc2c1 (centres undefined)	nt	nt	i	nt	nt	nt
